From PubChem
Only a selection was taken, and hits are over-represented in it overall.
FECH inh – inhibitors of human ferrochelatase; calls only at 10 µM (by protocol); P22830; 20,000 tested, 3.3% active; purified FECH, Ni-mesoporphyrin absorbance 550 nm;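 active = enzyme reaction rate more than 3 SD below the solvent-only control wells on the same plate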;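 also: lower slope than DMSO wells means FECH inhibition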
Target sequence (P22830 whole entry, looked up): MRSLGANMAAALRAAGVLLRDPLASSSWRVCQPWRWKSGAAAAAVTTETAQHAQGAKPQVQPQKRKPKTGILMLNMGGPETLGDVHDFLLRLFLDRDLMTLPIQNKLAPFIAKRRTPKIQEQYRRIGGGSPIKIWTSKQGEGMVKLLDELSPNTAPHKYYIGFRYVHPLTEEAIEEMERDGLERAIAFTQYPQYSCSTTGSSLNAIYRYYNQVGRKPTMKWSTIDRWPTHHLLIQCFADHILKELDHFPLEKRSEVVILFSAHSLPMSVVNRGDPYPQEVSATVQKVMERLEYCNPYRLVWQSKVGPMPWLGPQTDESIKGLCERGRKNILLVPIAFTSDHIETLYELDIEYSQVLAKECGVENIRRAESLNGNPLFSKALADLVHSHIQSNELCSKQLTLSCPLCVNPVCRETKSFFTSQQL
The depositor's hits bear a star; i = inactive; + = active, no number.

SMILES	FECH inh
CCOc1ccccc1C(=O)Nc1ccccc1Sc1c(CC)c(C)nc2ncnn12	i
Cc1ccc(-n2c(Cc3nc(C)cs3)nnc2SCC(=O)O)cc1	i
Cn1c(=O)n(CCOc2ccc(F)cc2)c(=O)c2cnc(-c3ccc(Cl)cc3)nc21	i
CCc1ccc(NC(=O)Nc2ccc(Sc3c(CC)c(C)nc4ncnn34)cc2)cc1	i
Cc1ccc(-n2c(CN3CCN(S(=O)(=O)c4cccs4)CC3)nc3cccnc32)cc1	+
O=C(NC1CC(=O)N(c2cccc(F)c2)C1)c1ccco1 (stereo unspecified)	i
CN(Cc1ccc(C(=O)Nc2ccc3[nH]ncc3c2)cc1)Cc1cnccn1	i
CCOC(=O)c1cc2ccsc2n1CC(=O)Nc1ccccc1C(=O)OC	i
NS(=O)(=O)c1ccc(NC(=O)c2csnn2)cc1	i
CCn1c(CNS(=O)(=O)c2ccc(Cl)s2)nc2cccnc21	i
CCCCNC(=O)C1CCC(Cn2c(=O)c3sccc3n(CC(=O)NC3CCCC3)c2=O)CC1 (stereo unspecified)	i
COc1ccc(Oc2ccc(C(=O)NCCc3cnc[nH]3)cc2)cc1	+
CN(C(=O)C1CCCN(c2ncnc3c2nc2n3CCCCC2)C1)c1ccccc1 (stereo unspecified)	i
CCOc1ccc(Nc2nc(N(CC)CCO)nc3c2cnn3-c2ccccc2)cc1	i
Cc1cc(C)c(NC(=O)CN2CCN(Cc3ccc(F)cc3)S2(=O)=O)c(C)c1	+
NS(=O)(=O)c1ccc(NC(=O)CSc2nc3c(c(=O)[nH]2)CCC3)cc1	i
CNCC(=O)NCCC(=O)Nc1cccc2ccccc12	i
CCOc1ccc(CNC(=O)CC2CCN(S(=O)(=O)c3ccccc3)CC2)cc1	i
CCCC(=O)N(Cc1nc2nc(C)cc(C)n2n1)c1cccc(C)c1	+
CCCc1cnc(C)nc1N1CCN(C/C(C)=C/c2ccco2)CC1	i
CCn1cncc1CNc1nc(-c2ccncc2)nc2c1CCNC2	i
c1ccc2c(CN3CCCCC3CCn3ccnc3)ccnc2c1 (stereo unspecified)	+
Cc1ccccc1N1C(=O)N(Cc2ccc(C(C)(C)C)cc2)c2ccccc2S1(=O)=O	i
COc1ccc(S(=O)(=O)Nc2cnc(N(CC(C)C)CC(C)C)c(C(=O)O)c2)cc1Cl	i
CCc1c(C)nc2ncnn2c1Sc1ccc(NC(=O)Nc2ccc(F)cc2)cc1	i
SMILES	FECH inh
CCN(c1cccc(C)c1)S(=O)(=O)c1ccc2c(c1)CCN2C(=O)CCC(=O)N1CCOCC1	i
Cc1ccc(C(C)NC(=O)CN2CCC(O)(CN3CCCC3)CC2)cc1 (stereo unspecified)	+
Cc1ccc(C)c(OC(C)C(=O)NCCNS(C)(=O)=O)c1 (stereo unspecified)	i
CC(=O)Nc1nc2n(n1)C(c1c(F)cccc1Cl)C=C(c1ccc(Cl)cc1)N2 (stereo unspecified)	i
COc1ccc(C(=O)Nc2nc3n(n2)C(c2ccc(Cl)cc2)C=C(c2ccc(Cl)cc2)N3)cc1 (stereo unspecified)	i
COc1ccc(OC)c(CNC(=O)CN2C(=O)c3cccnc3Sc3ccccc32)c1	+
Cc1ccc(NC(=O)CSc2cc(N3CCCCC3)ncn2)cc1F	i
CCN(CC1CCOCC1)C(=O)C1CCCN(Cc2ccco2)C1 (stereo unspecified)	i
CC(C)c1nc(N2CCN(CCn3c(=O)oc4ccccc43)CC2)no1	i
CCC(NC(=O)c1cccc(F)c1OC)c1cccs1 (stereo unspecified)	i
CCOc1ccccc1NC(=O)CN1CCCN(Cc2ccc(OC)cc2)S1(=O)=O	i
COc1ccc(CCC(=O)N2C[C@H](N)C[C@H]2C(=O)NC(C)C)cc1OC	i
COc1ccccc1NC(=O)CN1CCN(Cc2ccc(F)cc2Cl)S1(=O)=O	i
Cc1ccccc1C(=O)N1CCc2c(c(C(=O)NCc3ccccc3)nn2C)C1	i
Cc1cccc(OCC(=O)Nc2cc(N3CCCS3(=O)=O)ccc2C)c1	+
CCCCc1cn(C2CCN(C(=O)C3CC(=O)N(C(C)(C)C)C3)CC2)nn1 (stereo unspecified)	i
Cc1ccc(NCc2cc(=O)n3[nH]c(NCc4ccccc4)nc3n2)c(C)c1	i
COc1ccccc1CNC(=O)c1[nH]cnc1C(=O)NCC1CC1	i
O=C1CN(Cc2ccccc2Cl)S(=O)(=O)c2ccccc2N1Cc1ccc(Cl)cc1	i
CCOc1ccccc1CN(C(=O)c1cn2cc(Cl)ccc2n1)C1CC1	+
CCc1ccc2c(c1)-c1ccccc1S(=O)(=O)N2CC(=O)NCc1ccncc1	+
CCN1C(SCC(=O)Nc2ccc3c(c2)OCCO3)=NS(=O)(=O)c2ccccc21	i
CCOc1ccccc1NC(=O)CN1CCN(Cc2ccc(F)cc2Cl)S1(=O)=O	+
Cc1cc(C)n2nc(CN(C(=O)C(C)C)c3ccccc3)nc2n1	i
CNc1cc(-c2ccc(C(=O)O)cc2C)c2cc[nH]c2n1	i
CC(=O)N1CCn2nc(C(=O)N(Cc3c(F)cccc3Cl)C3CC3)cc2C1	i
Cc1cccc(NC(=O)N2CCC(n3cnc4cccnc43)CC2)c1	i
O=C1CC(c2cccc3[nH]ccc23)c2cn[nH]c2N1 (stereo unspecified)	i
CCC(C(=O)N(Cc1nc2nc(C)cc(C)n2n1)c1cccc(C)c1)c1ccccc1 (stereo unspecified)	i
